{
  "source": "PubChem BioAssay (Tox21)",
  "note": "Activity calls are given as the source filed them. Calls follow the shape of the dose curve; as a rule, active = well fitted curve in the direction sought with a large enough effect in the repeat runs; inconclusive = weak or mixed curves; inactive = flat fitted curve, though single readings scatter. % is scaled to controls: 0 for no effect and ±100 for the full control effect; potency is read from the fitted curve at half-maximal effect; tags tell the direction and shape of the fitted curve or compound fluorescence and quenching.",
  "data": [
    {"assay": "qHTS assay to test for compound auto fluorescence at 460 nm (blue) in HepG2 cells (AID 720687)", "conditions": "autofluorescence 405/460 nm, 1 h; series mostly up to 91.3 µM; fluorescence, % of fluorescent control: at the top concentration", "from_the_text": "U.S. Tox21 Program National Center for Advancing Translational Sciences [NCATS] NIH Chemical Genomics Center [NCGC] U.S. Environmental Protection Agency [EPA] National Institutes of Environmental Health Sciences [NIEHS] National Toxicology Program [NTP] U.S. Food and Drug Administration [FDA] Tox21 Assay Overview: Compound auto fluorescence often interferes with screening of the compound library against various biological targets and signaling pathways. Some of these compounds may have fluorophoric properties. Such properties may interfere with the assay outputs resulting in false positives and/or negatives. To decrease such complications and ensure the compound activities are relevant in terms of biological response, the Tox21 10K compound library was screened for auto fluorescence. From the fluorophores used as reporter signals in our screening assays, the auto fluorescence equivalencies of compounds against three fluorophores have been evaluated: Triamterene, Fluorescein and Rose Bengal sodium for blue, green and red fluorescence, respectively. The fluorescence intensities were measured using Excitation/Emission wavelengths at 405/460nm, 485/535nm and 540/590nm for blue, green and red labels, respectively. This assay includes the blue fluorescence data.\nTox21 Assay Protocol Summary: 2,000 HepG2 cells in 5 uL of culture medium (MEM containing 10% FBS) per well were dispensed into black wall/clear bottom 1536-well plates using a Multidrop Combi Dispenser (ThermoFisher Scientific, Waltham, MA). The assay plates were incubated overnight at 37 C to allow cell attachment to the well bottom, followed by the transfer of 23 nL compound or DMSO vehicle by a pintool work station (Kalypsys , San Diego, CA). After the assay plates were incubated for 1 hr at 37 C and 5% CO2, fluorescence intensities in the assay plates were measured by an Envision (PerkinElmer, Shelton, CT) plate reader using three labels for measuring blue, green and red fluorescence at […] 460, 535 and 590 nm respectively.", "values": [
      {"smiles": "CCC(=O)/C=C/c1ccc(OC)cc1", "fluorescence, % of fluorescent control": "-0.631% (inactive)"},
      {"smiles": "Cc1cc(C)c(NC(=O)CN(CC(=O)O)CC(=O)O)c(C)c1Br", "fluorescence, % of fluorescent control": "-0.0614% [at 46 µM] (inactive)"},
      {"smiles": "CC(C)COC(=O)c1ccccc1O", "fluorescence, % of fluorescent control": "0.0185% (inactive)"},
      {"smiles": "O=[N+]([O-])c1ccc(Oc2ccc([N+](=O)[O-])cc2)cc1", "fluorescence, % of fluorescent control": "-0.0115% [at 95.7 µM] (inactive)"},
      {"smiles": "C1CCCCCCCCCCC1", "fluorescence, % of fluorescent control": "-0.112% [at 18.6 µM] (inactive)"},
      {"smiles": "CCCCN(CCO)CCO", "fluorescence, % of fluorescent control": "0.0866% (inactive)"},
      {"smiles": "N#CCc1ccccc1[N+](=O)[O-]", "fluorescence, % of fluorescent control": "-0.009% (inactive)"},
      {"smiles": "O=C(O)CCNC(=O)c1ccc(N=Nc2ccc(O)c(C(=O)O)c2)cc1", "fluorescence, % of fluorescent control": "-0.406% [at 46 µM] (inactive)"},
      {"smiles": "Cn1ccc2cc3c(cc21)CCN3C(=O)Nc1cccnc1", "fluorescence, % of fluorescent control": "0.0971% [at 46 µM] (inactive)"},
      {"smiles": "CC(C=O)Cc1ccc(C(C)C)cc1", "note": "(stereo not given)", "fluorescence, % of fluorescent control": "0.0027% (inactive)"},
      {"smiles": "Nc1ccc2cc(S(=O)(=O)O)ccc2c1", "Potency": "31.6 µM [fluorescent] (active)"},
      {"smiles": "Nc1nc2c(ncn2CCC(CO)CO)c(=O)[nH]1", "fluorescence, % of fluorescent control": "-0.0313% [at 46 µM] (inactive)"},
      {"smiles": "CC(C)CCCC(C)CCCC(C)CCCCC(C)CCCC(C)CCCC(C)C", "note": "(stereo not given)", "fluorescence, % of fluorescent control": "-0.121% [at 46 µM] (inactive)"},
      {"smiles": "CCCCCC[C@@H](CCC)C(=O)O", "fluorescence, % of fluorescent control": "-0.139% [at 46 µM] (inactive)"},
      {"smiles": "CC(C)CCOC(=O)CC(C)C", "fluorescence, % of fluorescent control": "-0.0575% (inactive)"},
      {"smiles": "NS(=O)(=O)c1cc2c(cc1C(F)(F)F)NC(Cc1ccccc1)NS2(=O)=O", "note": "(stereo not given)", "fluorescence, % of fluorescent control": "0.0124% [at 18.6 µM] (inactive)"},
      {"smiles": "CCCCCCOC(=O)CC(CC(=O)OCCCCCC)(OC(=O)CCC)C(=O)OCCCCCC", "fluorescence, % of fluorescent control": "0.0324% (inactive)"},
      {"smiles": "OCC(CO)(CO)COCC(CO)(CO)CO", "fluorescence, % of fluorescent control": "-0.0234% (inactive)"},
      {"smiles": "CC/C=C\\CCCCO", "fluorescence, % of fluorescent control": "-0.0119% (inactive)"},
      {"smiles": "N#CCN(CC#N)CCN(CC#N)CC#N", "fluorescence, % of fluorescent control": "-0.112% (inactive)"},
      {"smiles": "OCCCCCCO", "fluorescence, % of fluorescent control": "-0.004% [at 95.7 µM] (inactive)"},
      {"smiles": "COc1ccc(N=[N+]([O-])c2ccc(OC)cc2)cc1", "fluorescence, % of fluorescent control": "-0.0476% (inactive)"},
      {"smiles": "O=C(O)c1ccccc1-c1ccc(C(F)(F)F)cc1", "fluorescence, % of fluorescent control": "0.0142% [at 46 µM] (inactive)"},
      {"smiles": "CCCCCCCCCCCl", "fluorescence, % of fluorescent control": "-0.049% [at 95.7 µM] (inactive)"},
      {"smiles": "CCCCOCC(C)OCC(C)O", "note": "(stereo not given)", "fluorescence, % of fluorescent control": "0.0267% [at 95.7 µM] (inactive)"},
      {"smiles": "C#CC(C)(O)CC(C)C", "note": "(stereo not given)", "fluorescence, % of fluorescent control": "0.153% (inactive)"},
      {"smiles": "Cc1onc(-c2ccccc2)c1-c1ccc(S(N)(=O)=O)cc1", "fluorescence, % of fluorescent control": "-0.106% [at 46 µM] (inactive)"},
      {"smiles": "Oc1ccc2c(c1)OC[C@@H](N1CCC(O)(c3ccc(F)cc3)CC1)[C@H]2O", "fluorescence, % of fluorescent control": "-0.0412% [at 46 µM] (inactive)"},
      {"smiles": "CCCCc1ccc2cccc(S(=O)(=O)O)c2c1", "fluorescence, % of fluorescent control": "0.0864% (inactive)"},
      {"smiles": "CCCC=O", "fluorescence, % of fluorescent control": "0.0422% (inactive)"},
      {"smiles": "COc1nc(C)nc(N)n1", "fluorescence, % of fluorescent control": "-0.038% (inactive)"},
      {"smiles": "Cc1ccc(N)cc1[N+](=O)[O-]", "fluorescence, % of fluorescent control": "-0.0193% (inactive)"},
      {"smiles": "COc1ccc(COC=O)cc1", "fluorescence, % of fluorescent control": "0.0405% (inactive)"},
      {"smiles": "OC1OC[C@@H](O)[C@H](O)[C@H]1O", "note": "(stereo not given in full)", "fluorescence, % of fluorescent control": "0.0177% (inactive)"},
      {"smiles": "C=CCn1c(=O)n([C@@H]2O[C@H](CO)[C@@H](O)[C@H]2O)c2nc(N)[nH]c(=O)c21", "fluorescence, % of fluorescent control": "0.026% [at 46 µM] (inactive)"},
      {"smiles": "NS(=O)(=O)c1cc2c(cc1Cl)NC(CSCc1ccccc1)=NS2(=O)=O", "fluorescence, % of fluorescent control": "0.19% [at 18.6 µM] (inactive)"},
      {"smiles": "CCC(=O)Nc1cccc(N)c1", "fluorescence, % of fluorescent control": "0.334% (inactive)"},
      {"smiles": "C=CCOCC(O)CS(=O)(=O)O", "note": "(stereo not given)", "fluorescence, % of fluorescent control": "-0.104% [at 95.7 µM] (inactive)"},
      {"smiles": "C(=C(c1ccccc1)c1ccccc1)c1ccccc1", "fluorescence, % of fluorescent control": "0.0289% (inactive)"},
      {"smiles": "O=C(O)/C=C/c1ccc(Cn2ccnc2)cc1", "fluorescence, % of fluorescent control": "0.143% [at 18.6 µM] (inactive)"}
    ]}
  ]
}
